Only some compounds are listed: those with a hit (about 4% of all), similar ones and a draw of the others.
MITF act: MITF TRPM1 promoter activation in melanoma cells; SK-MEL-5 TRPM1-promoter luciferase, 24 h; % of positive control, neutral wells = 0; activation, % at 12.5 µM; 300,000 tested, 0.75% active;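 active means mean activation of at least 80% with every replicate also reaching 80%; inconclusive means mean reaches 80% but some replicate falls short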;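 further: 0% = neutral control wells and 100% = parthenolide positive control wells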
esBAF inh: inhibitors of esBAF chromatin remodeling in mouse ES cells. Bmi1-luciferase knock-in reporter, 24 h; 100% = twice the neutral-well signal. AID 602393. 350,000 tested, 2% active. reporter increase, % at 12.5 µM; in the data active means activation above about 40%; inconclusive means no clear call, values can overlap the other calls;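 further: 0% = median of the plate's neutral control wells and 100% = double that signal; a rise in the Bmi1 reporter signal indicates esBAF inhibition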
PAX8 inh HTS: PAX8 transcriptional activity inhibition; RMG-I TPO-luciferase reporter, SteadyGlo, 24 h; inhibition, % at 12.6 µM; 360,000 tested, 1.2% active; AID 652154;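 active means mean replicate inhibition at least 60% with every replicate also reaching 60%; inconclusive means only one of the two criteria is met; inactive means mean below 60% and not all replicates reaching 60%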;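 further: luciferase light reporting Pax8 driven TPO promoter activity; plate controls were median of neutral control wells for no effect and mitoxantrone controls for full effect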
MITF TRPM1 inh: reduces MITF-dependent TRPM1 promoter luciferase signal; AID 488899; inhibition, % at 12.5 µM; SK-MEL-5 TRPM1 promoter luciferase, 24 h; 330,000 tested, 0.83% active;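 active means mean inhibition across replicates of 60% or more, whatever share of single replicates reaches that level; inconclusive means some that reach 60%, reason not given; inactive means mean inhibition across replicates below 60%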
Wnt bcat act: Wnt/beta-catenin pathway activation | Wnt/beta-catenin reporter cell assay, activator, plate reader | activation, % at 9.35 µM | 300,000 tested, 1.2% active; in the data active means activation above about 30%, passing the limit was not always enough; inconclusive means no clear call, values can overlap the other calls;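 further: 0% = neutral control wells and 100% = positive control wells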
EWS-Fli block: blocks EWS/Fli oncoprotein-driven transcription; A673 NR0B1-luciferase reporter, viability-normalised; inhibition, % at 12.6 µM; AID 651661; 350,000 tested, 0.67% active;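 active means mean inhibition of at least 50% after viability correction, with every replicate also passing that limit; inconclusive means mean reaches 50% but only one of two replicates passes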;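 further: firefly luciferase signal divided by Alamar Blue viability fluorescence both relative to DMSO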
Numbers without * were called inactive; ? = inconclusive; · = no result shown.

SMILES	MITF act	esBAF inh	PAX8 inh HTS	MITF TRPM1 inh	Wnt bcat act	EWS-Fli block
CCCNC(=O)N1CC2(C1)[C@@H](c1ccccc1)[C@@H](CO)N2Cc1cccc(F)c1	·	·	3.7	·	·	0.7
O=C(NCC1CCCCC1)C1(CC2CC(c3cccc(Br)c3)=NO2)CCNCC1 (stereo not drawn)	-62.4	4.1	4.3	65.1*	-1.9	14.3
Cc1ccc(C)c(Nc2nc(-c3cccnc3)cs2)c1	19.9	18.1	-28.9	-21.1	13.5	-58.8
COc1ccc2c3c(n(C)c2c1)[C@H](CO)N(Cc1ccccc1)CC31CCN(S(=O)(=O)c2ccc(C)cc2)CC1	·	·	83.9*	·	·	42.2
O=C(N/N=C/c1sc(N2CCOCC2)nc1-c1ccccc1)c1cccc(S(=O)(=O)N2CCOCC2)c1	-62.8	6.3	49.5	65.2*	1.0	10.5
CCOC(=O)c1oc2nc3c(cc2c1N)COC(C)(C)C3	59.1	4.2	-165.2	-56.5	49.1*	·
Cc1cc(Cl)c2ccc3ccccc3c2n1	1.4	·	-2.2	-1.8	-1.1	-2.2
COC(=O)Cc1ccc(NC(=O)c2ccc(Br)o2)cc1	48.2	56.8*	·	-46.0	8.8	·
Cc1ccc(-c2ccc3c(c2)O[C@@H](CN(C)S(C)(=O)=O)[C@@H](C)CN([C@H](C)CO)S3(=O)=O)cc1	·	1.3	·	·	·	-0.6
CCCCCCC(=O)N(O)C1CC(=O)N(c2ccc(Cl)cc2)C1=O (stereo not drawn)	·	·	0.5	10.7	51.8*	10.0
O=C(NNc1nc2ccccc2s1)C1CC1	-6.8	-1.9	·	1.6	·	·
Cc1ccc(C)c(Nc2cc(C)nc(-c3ccccc3O)n2)c1	-43.0	-10.3	13.5	42.2	-7.2	61.6*
CC(=O)Oc1ccc(-c2csc(Nc3ccccn3)n2)cc1	·	32.8	-171.8	·	61.3*	-32.5
COc1ccc(/C=N/Nc2ccc(C(=O)O)cc2)cc1OC	27.9	6.9	-60.1	-24.7	33.4*	-37.3
COc1cc(C(=O)Nc2ccc(NC(=O)C3CC3)nc2)cc(OC)c1OC	1.6	-5.1	11.5	1.3	60.6*	·
Oc1cc(NCc2ccc(Cl)cc2)cc2cccnc12	-8.4	18.0	-1.7	12.9	2.0	3.5
O=C(Nc1ccc(N2CCN(C(=O)c3ccccc3)CC2)cc1)c1cc2ccccc2o1	-70.5	-19.8	·	68.8*	-1.9	·
CN(Cc1ccccc1)N=Nc1nc[nH]c1C(N)=O	·	-1.6	87.0*	·	-0.2	-0.1
CC(=O)Oc1ccc(-c2csc(Nc3cccc(C)n3)n2)cc1	·	65.2*	-84.8	-52.5	15.3	-103.9
NC1=NC[C@H](Cc2ccc(O)cc2)N1CCc1cc(C(F)(F)F)cc(C(F)(F)F)c1	-9.2	-5.2	18.1	14.0	2.7	5.9
O=C1C=CC2C3C(=O)N(c4ccccc4)C(=O)C3C1N2Cc1ccccc1 (stereo not drawn)	-95.3	·	8.1	95.8*	-6.1	59.8*
N/C(=N\OC(=O)CCC1CCCC1)c1ccccn1	32.6	·	-206.6	-31.6	52.1*	·
CNc1ccc(/C=C(\C#N)c2ccccn2)cc1[N+](=O)[O-]	?	74.0*	-109.6	-77.8	13.8	-112.2
O=C(Cc1ccc(Br)cc1)N1CCc2ccccc2C1	·	52.6*	-116.2	-52.0	4.7	-57.6
N/C(=N\OC(=O)COc1ccccc1)c1ccccn1	49.5	49.4*	-137.8	-50.6	48.1*	-48.5
SMILES	MITF act	esBAF inh	PAX8 inh HTS	MITF TRPM1 inh	Wnt bcat act	EWS-Fli block
COc1ccc2c3c(n(C)c2c1)[C@H](CO)N(C(=O)CN1CCOCC1)CC31CCN(C(=O)Nc2cccc(F)c2)CC1	·	·	·	·	·	-3.9
CCOC(=O)c1oc2nc3c(cc2c1N)CCCC3	·	31.6	-16.5	·	37.3*	-92.3
O=C(Oc1ccc(Cl)cc1)N1CCCCC1	·	50.5*	·	-70.1	·	·
O=C(O)c1ccc(/C=N/NC(=O)c2ccc(F)cc2)cc1	0.8	·	-10.2	-3.3	-0.7	-14.1
O=C(c1ccc(S(=O)(=O)Cc2ccccc2Cl)c([N+](=O)[O-])c1)N1CCN(c2ccccn2)CC1	-73.1	-5.6	52.6	73.5*	-2.1	9.0
COCC(=O)N(C)C[C@@H]1Oc2cc(C#Cc3cccnc3)ccc2S(=O)(=O)N([C@@H](C)CO)C[C@H]1C	·	-0.6	-0.5	·	·	1.7
CO[C@@H]1CN(C)C(=O)c2ccc(NC(=O)c3ccc(-c4ccccc4)cc3)cc2OC[C@@H](C)NC[C@@H]1C	·	·	16.3	·	·	15.7
O=C(C[C@H]1C[C@H]2c3cc(NC(=O)c4ccc5c(c4)OCO5)ccc3O[C@H]2[C@@H](CO)O1)NCc1ccccn1	·	3.8	-10.9	·	·	-14.7
Cc1cccc(OCc2n(CC(=O)OC3CC(C)CCC3C(C)C)c3ccccc3[n+]2C)c1 (stereo not drawn)	-95.1	·	·	96.2*	·	·
O=C(N[C@@H]1CC[C@@H](CC(=O)N2CCOCC2)O[C@@H]1CO)c1ccccn1	·	-2.0	·	·	·	·
Cc1nc(-c2ccc(NC(=O)c3ccccc3C)cc2)cs1	59.9	85.7*	-159.4	-57.1	-1.2	-139.4
O=C(Nc1cc(-c2nc3ncccc3o2)ccc1Cl)c1cccs1	-0.1	·	20.6	-0.9	11.0	-1.1
COc1ccc(C(=O)Nc2nc3ccccc3c(=O)[nH]2)cc1	21.6	-30.4	·	-24.6	18.3	-5.6
O=C(c1cccs1)c1coc2ccc(O)cc12	94.3*	67.3*	-193.3	-85.5	51.2*	·
COC1(OC)C(/C=C/c2ccc(C)cc2)C(C#N)(C#N)C1(OC)OC (stereo not drawn)	·	-10.0	85.0*	28.2	-0.5	·
Cc1cc2nc(-c3ccc(SCC(=O)N4CCc5ccccc54)nc3)[nH]c2cc1C	20.9	75.4*	·	-19.6	-4.9	-43.7
Cc1ccc(C)n1-n1cnc2sc(-c3ccccc3)cc2c1=O	16.1	18.0	·	-17.7	·	·
Clc1cccc(Cc2c(-c3ccco3)nc3c4ccccc4ccn23)c1	·	·	35.1	·	-24.7	10.4
COc1ccc(-n2cc(C(=O)c3ccccc3O)cn2)cc1	9.9	·	-18.9	-8.6	-2.1	22.0
COc1ccccc1-c1cnc2c(c1)C(=O)N([C@H](C)CO)C[C@@H](C)[C@H](CN(C)CC1CCOCC1)O2	·	-2.1	9.0	·	·	-5.8
